The test system of assay [1] is Staphylococcus aureus MW2 delta-mecA (mecA-). Put plainly: normalized GFP fluorescence (growth of mecA- strain) (fraction of control range); higher = more growth of mecA- strain. As to conditions: compound concentration: 150 uM; cefoxitin: subinhibitory; fluorescent label: GFP. The procedure, abridged: (§1)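 Pre-induced S. aureus MW2 cells with the gene (DsRed) and without it (GFP) were mixed 1:1 in LB holding a subinhibitory antibiotic dose set daily and grown on 150 μM compound (1.5% DMSO) in 1536-well plates, single replicate, for 20 h at 37 °C. DsRed (540/590) and GFP (485/520) readings were scaled per plate between single-strain control medians. Plates with high untreated ratios and rows with DsRed/GFP >10 were excluded.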

For assay [2], the system named is Staphylococcus aureus MW2 (mecA+). Put plainly: normalized DsRed fluorescence (growth of mecA+ strain) (fraction of control range); higher = more growth of mecA+ strain. As to conditions: compound concentration: 150 uM; cefoxitin: subinhibitory; fluorescent label: DsRed. The gist of the method:
as §1

Structures are written as SMILES.

`NC[C@H]1O[C@H](O[C@H]2[C@H](O[C@@H]3O[C@H](CO)[C@@H](O)[C@H]3O)[C@@H](O)[C@H](N)C[C@@H]2N)[C@H](N)[C@@H](O)[C@@H]1O`: the “normalized GFP fluorescence” value in assay [1] was 0.457. Besides, in assay [2], the “normalized DsRed fluorescence” value was determined as 0.685.

Consider `Cc1nc(C)c(Cl)c(O)c1Cl`, for which the “normalized GFP fluorescence” value in assay [1] was found to be 0.341. Moreover, the “normalized DsRed fluorescence” value in assay [2] was 0.741.

Regarding `Cc1ccc([C@@H]2O[C@H](CO)[C@@H](O)[C@H](O)[C@H]2O)cc1Cc1ccc(-c2ccc(F)cc2)s1` [Canagliflozin], the “normalized GFP fluorescence” value in assay [1] was -0.0143. The “normalized DsRed fluorescence” value in assay [2] was determined as 0.755.

As for `CN1CCc2cccc3c2[C@H]1Cc1ccc(O)c(O)c1-3`, the “normalized GFP fluorescence” value in assay [1] amounted to 0.463. Moreover, in assay [2], the “normalized DsRed fluorescence” value stood at 0.543.

With `NCCc1c[nH]cn1`, the “normalized GFP fluorescence” value in assay [1] was 0.621. Also, the “normalized DsRed fluorescence” value in assay [2] stood at 0.661.

With `O=c1[nH]c(=O)n([C@H]2C[C@H](O)[C@@H](CO)O2)cc1I` [Idoxuridin], the “normalized GFP fluorescence” value in assay [1] turned out to be 0.512. For the same compound, in assay [2], the “normalized DsRed fluorescence” value came to 0.959.

For `CNC(=C[N+](=O)[O-])NCCSCc1csc(CN(C)C)n1`, the “normalized GFP fluorescence” value in assay [1] stood at 0.575. Besides, the “normalized DsRed fluorescence” value in assay [2] worked out at 0.785.

As to `CCCNC(=O)NS(=O)(=O)c1ccc(Cl)cc1`, in assay [1], the “normalized GFP fluorescence” value was 0.221. The “normalized DsRed fluorescence” value in assay [2] came to 0.489.

Turning to `COc1ccc2[nH]cc(CCNC(C)=O)c2c1` [Melatonin], in assay [1], the “normalized GFP fluorescence” value was 0.484. Also, the “normalized DsRed fluorescence” value in assay [2] was 0.734.

The record behind these values is the supplement of paper PMC7695840.
